Assay outcomes deposited in PubChem BioAssay by National Center for Advancing Translational Sciences (NCATS).
This is a sample that favours compounds with a hit; in the whole collection about 1% have one here.
USP2a inh: blocks human ubiquitin-specific protease USP2a | 330,000 compounds, 0.01% hits | O75604 | Potency, µM (doses to about 38.3 µM), inactives show at the highest dose activity change, negative = inhibition, most hits filed as inhibitors | AID 463254 | USP2 core, Ub-CHOP2 coupled fluorogenic reporter, 485/531;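 note: plate controls were DMSO wells for no effect and full inhibition by NEM control for full effect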
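Cell-free coupled assay: 10nM USP2 core preincubated 30min RT with compound in Tris-HCl pH 8.0/CaCl2/CHAPS buffer, then 25nM Ub-CHOP2 and 25nM reporter substrate; fluorescence (Ex 485/Em 531) read after 60min RT, normalized to NEM inhibition, concentration-response curves fitted.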
GALK inhibitor: blocks human galactokinase activity; Potency, µM (top dose mostly 57.5 µM), for inactives: at the highest dose activity change, negative = inhibition, hits mostly inhibitors; Purified GALK, Kinase-Glo residual ATP luminescence; 270,000 compounds, 0.007% hits; P51570
Target sequence (P51570 whole entry, looked up): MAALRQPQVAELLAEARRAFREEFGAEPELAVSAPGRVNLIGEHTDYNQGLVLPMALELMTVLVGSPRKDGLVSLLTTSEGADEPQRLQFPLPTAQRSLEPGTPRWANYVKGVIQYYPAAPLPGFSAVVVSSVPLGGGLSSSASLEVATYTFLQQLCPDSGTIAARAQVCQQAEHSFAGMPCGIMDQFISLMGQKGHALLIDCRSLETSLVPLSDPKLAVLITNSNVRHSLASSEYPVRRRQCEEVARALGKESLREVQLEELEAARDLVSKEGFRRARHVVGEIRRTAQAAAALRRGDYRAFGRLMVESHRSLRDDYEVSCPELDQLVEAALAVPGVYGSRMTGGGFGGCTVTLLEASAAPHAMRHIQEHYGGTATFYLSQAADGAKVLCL
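GALK at 5 nM final was combined with compound, 35 uM ATP and 100 uM galactose in HEPES pH8.0 with MgCl2 and DTT. The reaction ran one hour at room temperature before luminescent ATP detection.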
TrxR1 substrate: substrates of rat thioredoxin reductase 1; Potency, µM (titrated, usually from 114 µM), for the others: at the top dose activity change, negative = substrate turnover; 390,000 compounds, 0.01% hits; purified TrxR1 substrate turnover, NADPH consumption readout; O89049; AID 588456; note: nearly all actives have a fitted effect of over 50% in size
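Rat TrxR1, dispensed at 90 nM, was prereduced with 400 uM NADPH (final) for 5 min at ~22 deg C, then incubated with compound 15 min before 400 uM selenite. A first-read NADPH fluorescence drop versus no-compound background flagged substrates.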
Eya2 inh: blocks the phosphatase activity of human Eya2 | Potency, µM (series often up to 76.9 µM), without a hit: top-dose activity, negative = inhibition, hits mostly inhibitors | recombinant Eya2, OMFP fluorescence dephosphorylation (OMFP is methylfluorescein phosphate) | 330,000 compounds, 0.006% hits | O00167
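Eya2 (0.2 uM) preincubated 10 min at ambient with compound, then OMFP substrate added at 50 uM; 10 min reaction in 50 mM HEPES pH 7.5, 50 mM NaCl, 5 uM MgCl2, 0.05% BSA, 1 mM DTT. Fluorescence read at Ex 485/Em 525 nm.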
rTrxR1 inhibitor: blocks rat thioredoxin reductase 1. O89049. recombinant rTrxR1, NADPH fluorescence consumption, selenite substrate. Potency, µM (doses to about 114 µM), for inactives: at the highest dose activity change, negative = inhibition, usual class: inhibitors. 390,000 compounds, 1% hits. AID 588453; note: nearly all actives have a fitted effect of over 65% in size
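Rat TrxR1 (90 nM in the dispensed reagent) was pre-reduced with 400 uM NADPH for 5 min at room temperature, then incubated with compound for 15 min. After 400 uM selenite was added, NADPH fluorescence (Ex 340/Em 450 nm) was followed for 8 min.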
RGS4 inhibitor: human RGS4 inhibition; 390,000 compounds, 0.039% hits; AID 504845; Transcreener GDP fluorescence polarization, RGS4-accelerated GTP hydrolysis; Potency, µM (top dose mostly 114 µM), inactives show top-dose activity change, negative = inhibition, hits mostly inhibitors; note: nearly all actives have a fitted effect of over 75% in size
Target sequence (P49798 whole entry, looked up): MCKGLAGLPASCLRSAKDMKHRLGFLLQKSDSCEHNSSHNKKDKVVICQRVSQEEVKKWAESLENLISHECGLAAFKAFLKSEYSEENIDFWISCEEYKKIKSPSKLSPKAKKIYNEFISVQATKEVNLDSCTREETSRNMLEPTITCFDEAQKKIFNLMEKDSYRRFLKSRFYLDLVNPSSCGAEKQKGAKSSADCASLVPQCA
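MLSMR compounds (23 nl, pin-transferred) preincubated 10 min at room temperature with a 500nM (2x) first reagent, then RGS4 at 900nM (2x) plus Transcreener GDP mix added; fluorescence polarization (620/688 nm) read before and after 90 min at 30 °C.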
* = called active by the depositor; i = inactive; ? = inconclusive; . = no result shown; [ ] = dose if it differs, or a comment. Calls come from the whole dose curve; as a rule, active = well fitted curve in the direction sought with a large enough effect; inconclusive = small, poorly fitted or top-dose-only effect, or another doubt; inactive = no such curve, though single readings can be large; an effect the other way counts as inactive or inconclusive. Unless noted, % is set by controls: 0 for no effect and ±100 for the full control effect; potency is the fitted concentration of half-maximal effect.

SMILES	USP2a inh	GALK inhibitor	TrxR1 substrate	Eya2 inh	rTrxR1 inhibitor	RGS4 inhibitor
O=C(CCOc1ccccc1)NO	.	.	3%	.	14%	.
COC(=O)c1ccc(C2C(C#N)=C(N)Oc3cc(O)ccc32)cc1 (stereo not drawn)	2%	-4%	-3%	-15%	18µM*	-6%
COc1ccc(-c2cc(=O)c3c(OC)c(OC)c(OC)c(OC)c3o2)cc1OC	7%	-4%	-4%	1%	-21%	4%
COc1cccc(Nc2ccc3cc(S(=O)(=O)N4CCC(C)CC4)ccc3n2)c1	.	.	18%[57.1 µM]	.	31%[57.1 µM]	15%
COC(=O)c1cc(OC)c(OC)cc1NC(=S)NC(=O)c1ccco1	-3%	-3%	-2%	2%	14µM*	-33%
CCn1c(=NC(=O)CCS(=O)(=O)c2ccccc2)sc2cccc(OC)c21	-1%	-2%	9%	-12%	13%	-26%
CCC(NC(=O)Nc1cc(OC)ccc1OC)c1c(-n2cccc2)sc2c1CCN(CC)C2 (stereo not drawn)	.	.	-12%	.	-8%	-4%
CC(C)c1ccc(NCCC(=O)c2ccc(Br)cc2)cc1	0%	-1%	-7%	2%	56µM*	-20%
CCSC1(SCC)N=C(N)C2(C#N)C(c3ccc(OC)c(OC)c3OC)C12C#N (stereo not drawn)	1%	1%	-11%	-24%	45µM*	?
O=c1c2ccccc2nc2n1CC/C2=C/N1CCN(c2cccc(C(F)(F)F)c2)CC1	11%	5%	-1%	14%	14µM*	?
O=C(CNC(=O)OCc1ccccc1)Oc1ccc2ccc(=O)oc2c1	2%	.	251%	5%	25µM*	-8%
COc1ccc(-n2nc3c(c2NC(=O)CCl)CSC3)cc1	1%	-3%	16%	5%	14µM*	-32%
Cc1ccnc2c(Cl)cccc12	.	.	4%	.	24%	.
CN(C)c1cc2c3ccccc3ccc2c2ccccc12	.	.	131%	.	37%	.
Cc1cccc(C)c1NC(=O)CCS(=O)(=O)c1cccc2nonc12	6%	-1%	1%	4%	-23%	5%
COc1ccc(N2CCN(C(=O)c3nc(SC)ncc3Cl)CC2)cc1	.	.	3%	.	12%	3%
C=C1C=C(C(F)F)n2ncc(C(=O)Nc3ccc(N(CC)CC)cc3)c2N1	.	.	4%	.	4%	.
Cc1ccc(S(=O)(=O)c2nc(-c3ccco3)oc2SCC(N)=O)cc1	-1%	-4%	?	4%	79µM*	-5%
O=C(c1ccc([N+](=O)[O-])o1)N1CCN(c2nc3c(Cl)cccc3s2)CC1	0%	.	-8%	14%	40µM*	-3%
CCOc1cccc(CNc2ccc(O)cc2)c1OCc1ccc(Cl)cc1	3%	.	-12%	12%	45µM*	?
CCCC(=O)NCCc1c(I)[nH]c2ccc(OC)cc12	.	.	.	.	.	40%[56.9 µM]
CC(C)c1ccc(NCCC(=O)c2cccs2)cc1	3%	1%	-4%	-2%	2.8µM*	11%
CCCCCCCCc1ccc(-c2ccc(C(=O)O)cc2)cc1	.	.	54%[57.1 µM]	10%	60%[57.1 µM]	21µM*
COc1ccc(-c2nc(CS(=O)CC(=O)NCCC3=CCCCC3)c(C)o2)cc1 (stereo not drawn)	0%	1%	-3%[57.1 µM]	-1%	16µM*	-45%
CN(C)c1ccc(/C=C/c2ccnc3c(-c4ccccc4)cccc23)cc1	.	.	1%	.	25%	.
SMILES	USP2a inh	GALK inhibitor	TrxR1 substrate	Eya2 inh	rTrxR1 inhibitor	RGS4 inhibitor
N#C/C(=C\c1cccc(Br)c1)C(=O)N1CCCCC1	1%	-6%	5%	-6%	14µM*	?
COc1cccc(/C=C/c2nc(C#N)c(N3CCC(C(N)=O)CC3)o2)c1	.	.	i	.	79µM*	47%
C=C1C(=O)O[C@@H]2[C@H]1CC[C@H](C)[C@]1(O)CCC(=O)[C@@]21C	1%	2%	4%	2%	6%	2%
Oc1ccccc1C1Nc2cccc3cccc(c23)N1	0%	-1%	11%[57.1 µM]	-7%	-39%	-5%[11.4 µM]
O=c1cc(CO)oc(C(Nc2ccccn2)c2cccc(F)c2)c1O (stereo not drawn)	1%	-2%	-2%	-4%	20µM*	?
CCOc1ccccc1N(C)C(=O)CCS(=O)(=O)c1ccc2c(c1)NC(=O)C(C)S2 (stereo not drawn)	2%	-5%	-4%	-8%	71µM*	-57%[56.9 µM]
Cc1ccccc1NC(=O)C1Cc2ccccc2CN1C(=O)c1ccco1 (stereo not drawn)	-1%	8%	5%	-4%	?	-23%
CCN1C(=O)S/C(=C\c2ccc(N3CCOCC3)cc2C)C1=O	4%	3%	-2%	17%	-3%	-4%
CCN1CCN(C(c2ccccc2)c2c(O)cc(C)n(Cc3ccco3)c2=O)CC1 (stereo not drawn)	.	.	-4%[57.1 µM]	.	7.9µM*	2%
CCNC1=C(Cl)C(=O)c2ccccc2C1=O	?	3%	-4%	6%	-13%	-12%
CCCCC(CCC(=O)Nc1ccn(-c2ccccc2)n1)C(=O)O (stereo not drawn)	11%	-2%	3%	40µM*	28%	24%[11.4 µM]
NCCN1CCN(CC(=O)N2c3ccccc3C(=O)Nc3cccnc32)CC1	.	.	10%[57.1 µM]	.	-1%[57.1 µM]	3%
COc1ccc(C(=O)NC(=S)NCc2ccccc2)cc1	1%	-2%	-8%	27%	22µM*	-44%
COc1ccc(CCNC(=O)c2ccc3nc(-c4ccco4)c(-c4ccco4)nc3c2)cc1OC	-13%	-2%	-4%	-19%	2.5µM*	?
CN(C)c1ccc(/C=C/C=C2/C=Cc3ccccc32)cc1	.	.	-7%	.	-34%	.
Cc1cc(C)c2c(c1)[C@@H]1C=CC[C@@H]1[C@H](c1ccc(S(=O)(=O)N3CCOCC3)cc1)N2	-5%	-1%	-4%	6%	2.8µM*	?
CC(NC(=O)/C(C#N)=C/c1ccc([N+](=O)[O-])o1)c1ccccc1 (stereo not drawn)	-1%	4%	-8%	12%	7.9µM*	?
Cn1cnc([N+](=O)[O-])c1Oc1ccc2ccccc2c1	-2%	0%	11%[11.4 µM]	-2%	4µM*	-38%
Cc1nc([N+](=O)[O-])c(Br)n1CC(=O)c1ccc(Br)cc1	5%	-1%	4%	14%	11µM*	10%
O=S(=O)(NCCNCC=Cc1ccc(Br)cc1)c1cccc2cnccc12	.	.	-4%	.	15%[0.0914 µM]	.
